# The supplement of paper PMC10498489
# Hit rate of the full screen: of about 2,300 compounds, about 330 (14%) showed activity.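 The calls were made as follows: active = median modified Z-score above 1.96; inactive = 1.96 or below.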 These entries were drawn from the full list.
# System: HepG2 Srxn1-GFP reporter cells (+30 nM CDDO-Me)
# Experiment: Srxn1-GFP intensity median modified Z-score relative to plate median; higher = stronger NRF2 / oxidative stress reporter activation, active = hit call of the paper
# Details: 10 µM; exposure time: 24h
# Procedure, shortened: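 Per-cell cytoplasmic GFP was measured on confocal images of formaldehyde-fixed, Hoechst-stained HepG2 Srxn1-GFP BAC reporter cells, excluding images with fewer than 100 cells. Before this, the cells (20,000 per well, 96-well plates) were co-exposed for 24 h to compound at 10 μM and an NRF2 activator at 30 nM with ≤0.1% DMSO, in three replicate plates. Each value is the median over replicates of the per-plate modified Z-score of GFP intensity. That score was scaled with 1.4826 × median absolute deviation.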
row,SMILES,Srxn1-GFP intensity median modified Z-score
1,Cc1cc2c(C(C)C)c(O)c(O)c(C=O)c2c(O)c1-c1c(C)cc2c(C(C)C)c(O)c(O)c(C=O)c2c1O [euspeclibcmpd1471],3.88 (active)
2,Cc1cc2c(C(C)C)c(O)c(O)c(C=O)c2c(O)c1-c1c(C)cc2c(C(C)C)c(O)c(O)c(C=O)c2c1O [euspeclibcmpd2093],3.73 (active)
3,CN1C2CCC1CC(OC(=O)C(CO)c1ccccc1)C2 (stereo unspecified) [euspeclibcmpd2059],-0.875 (inactive)
4,CC[C@@]1(O)C(=O)OCc2c1cc1n(c2=O)Cc2cc3ccccc3nc2-1 [euspeclibcmpd1447],-0.602 (inactive)
5,COP(=O)(OC)C(O)C(Cl)(Cl)Cl (stereo unspecified) [euspeclibcmpd866],3.07 (active)
6,CCC(COC(=O)c1cc(OC)c(OC)c(OC)c1)(c1ccccc1)N(C)C (stereo unspecified) [euspeclibcmpd1183],-0.264 (inactive)
7,Oc1ccc2c3c1OC1[C@@H](O)CC[C@@]4(O)[C@@H](C2)N(CC2CCC2)CC[C@]314 (stereo partly specified) [euspeclibcmpd978],0.208 (inactive)
8,COC(=O)C(c1ccccc1)C1CCCCN1 (stereo unspecified) [euspeclibcmpd885],-0.181 (inactive)
9,CN(C)C(=O)Oc1cccc([N+](C)(C)C)c1 [euspeclibcmpd207],0.0711 (inactive)
10,CC(C)c1cc2c(c(O)c1O)[C@@]1(C(=O)O)CCCC(C)(C)C1CC2 (stereo partly specified) [euspeclibcmpd2302],5.33 (active)
11,c1ccc2c(c1)Nc1ccccc1S2 [euspeclibcmpd928],0.0728 (inactive)
12,NCCc1c[nH]c2ccccc12 [euspeclibcmpd1506],-0.231 (inactive)
13,NNCc1ccccc1 [euspeclibcmpd1327],0.32 (inactive)
14,S=C=NCc1ccccc1 [euspeclibcmpd1105],100 (active)
15,CC(=O)c1c(O)cc(C)oc1=O [euspeclibcmpd1006],15.5 (active)
16,CN(C)C1C(=O)C(C(N)=O)C(=O)[C@@]2(O)C(=O)C3C(=O)c4c(O)ccc(Cl)c4[C@@](C)(O)[C@H]3C[C@@H]12 (stereo partly specified) [euspeclibcmpd61],0.0407 (inactive)
17,NCC(CC(=O)O)c1ccc(Cl)cc1 (stereo unspecified) [euspeclibcmpd593],-0.2 (inactive)
18,CN(C)C1C(=O)C(C(N)=O)C(=O)[C@@]2(O)C(=O)C3C(=O)c4c(O)cccc4[C@@](C)(O)[C@H]3C[C@@H]12 (stereo partly specified) [euspeclibcmpd288],0.167 (inactive)
19,C=C(C)[C@@H]1[C@H]2OC(=O)[C@@H]1[C@]1(O)C[C@H]3O[C@]34C(=O)O[C@H]2[C@]14C [euspeclibcmpd1351],17.9 (active)
20,CC(C)(O)[C@@H]1[C@H]2OC(=O)[C@@H]1[C@]1(O)C[C@H]3O[C@]34C(=O)O[C@H]2[C@]14C [euspeclibcmpd1439],-0.455 (inactive)
21,CCC(C)C(=O)O[C@@H]1C[C@@]2(C)[C@H](c3ccoc3)OC(=O)CC23OC2(C)OC34[C@H](OC(=O)C(C)C)[C@@]3(O)[C@@H](OC(=O)C5(C)OC5C)[C@@]5(C)C[C@]3(O)[C@@](C)([C@H]5CC(=O)OC)C14O2 (stereo partly specified) [euspeclibcmpd1627],0.307 (inactive)

row,SMILES,Srxn1-GFP intensity median modified Z-score
1,COc1c2c(cc3c1OCO3)CC[N+](C)=C2 [euspeclibcmpd2418],0.209 (inactive)
2,CNCC(=O)c1ccc(O)c(O)c1 [euspeclibcmpd922],-1.16 (inactive)
3,CCC1(CC)C(=O)NC(=O)NC1=O [euspeclibcmpd2126],0.302 (inactive)
4,CC1=NCCc2c1[nH]c1cc(O)ccc21 [euspeclibcmpd2357],7.71 (active)
5,COc1ccc2c3c([nH]c2c1)C(C)=NCC3 [euspeclibcmpd2276],66 (active)
6,Cl[C@H]1[C@H](Cl)[C@@H](Cl)[C@@H](Cl)[C@H](Cl)[C@H]1Cl [euspeclibcmpd969],0.0503 (inactive)
7,CC1C(=O)O[C@@H]2O[C@]3(C)CC[C@H]4[C@H](C)CC[C@@H]1[C@@]24OO3 (stereo partly specified) [euspeclibcmpd1110],0.987 (inactive)
8,CC(=O)O[C@@H]1C2CC[C@@H]3C1(C[C@@H](O)[C@@]1(O)[C@@H](C[C@H](O)C1(C)C)[C@]3(C)O)C[C@@]2(C)O (stereo partly specified) [euspeclibcmpd2325],-0.506 (inactive)
9,CC(C)(C#N)O[C@@H]1O[C@H](CO)[C@@H](O)[C@H](O)[C@H]1O [euspeclibcmpd1356],0.0487 (inactive)
10,CC1C[C@H](C)C[C@H]([C@H](O)CC2CC(=O)NC(=O)C2)C1=O (stereo partly specified) [euspeclibcmpd437],-0.201 (inactive)
11,C=C[C@H]1C[N@]2CC[C@H]1C[C@@H]2[C@H](O)c1ccnc2ccccc12 [euspeclibcmpd2140],0.321 (inactive)
12,Cc1nc(=N)c(CNC(=O)N(CCCl)N=O)c[nH]1 [euspeclibcmpd1167],-0.0324 (inactive)
13,N=C(N)NN [euspeclibcmpd930],-0.0849 (inactive)
14,CC[C@H]1CN2CCc3cc(OC)c(OC)cc3C2C[C@@H]1CC1NCCc2cc(OC)c(OC)cc21 (stereo partly specified) [euspeclibcmpd109],-1.21 (inactive)
15,CC(C)CC1C(=O)N2CCC[C@H]2[C@@]2(O)O[C@](NC(=O)C3=CC4c5cccc6[nH]c(Br)c(c56)CC4N(C)C3)(C(C)C)C(=O)N12 (stereo partly specified) [euspeclibcmpd39],23.2 (active)
16,CC[C@@H](CO)NC(=O)C1=CC2c3cccc4c3c(cn4C)C[C@H]2N(C)C1 (stereo partly specified) [euspeclibcmpd522],-0.363 (inactive)
17,CN1CC(C(=O)N[C@]2(C)O[C@@]3(O)C4CCCN4C(=O)C(Cc4ccccc4)N3C2=O)=CC2c3cccc4[nH]cc(c34)CC21 (stereo partly specified) [euspeclibcmpd823],113 (active)
18,CCC(CO)NC(=O)C1=CC2c3cccc4[nH]cc(c34)CC2N(C)C1 (stereo unspecified) [euspeclibcmpd1928],-0.0083 (inactive)
19,CN1CC(C(=O)N[C@]2(C)O[C@@]3(O)[C@@H]4CCCN4C(=O)C(Cc4ccccc4)N3C2=O)C[C@@H]2c3cccc4[nH]cc(c34)C[C@H]21 (stereo partly specified) [euspeclibcmpd97],-0.0377 (inactive)
20,CC(CO)NC(=O)C1=CC2c3cccc4[nH]cc(c34)CC2N(C)C1 (stereo unspecified) [euspeclibcmpd113],0.556 (inactive)
